# Screening data: PubChem BioAssay, National Center for Advancing Translational Sciences (NCATS)
# The sample as a whole holds a higher share of hits than the screen did.
# KDM5B inh = inhibitors of human KDM5B histone demethylase; Q9UGL1; Potency, µM (highest dose often 57.7 µM), usual class: inhibitors; 2.6% of 220,000 active; KDM5B demethylase, FDH-coupled NADH fluorescence (FDH is formaldehyde dehydrogenase); active = well fitted inhibition curve with a large enough effect; also: 0% is about no effect; nearly all actives have a fitted effect of over 70% in size
# Target sequence (Q9UGL1 whole entry, looked up): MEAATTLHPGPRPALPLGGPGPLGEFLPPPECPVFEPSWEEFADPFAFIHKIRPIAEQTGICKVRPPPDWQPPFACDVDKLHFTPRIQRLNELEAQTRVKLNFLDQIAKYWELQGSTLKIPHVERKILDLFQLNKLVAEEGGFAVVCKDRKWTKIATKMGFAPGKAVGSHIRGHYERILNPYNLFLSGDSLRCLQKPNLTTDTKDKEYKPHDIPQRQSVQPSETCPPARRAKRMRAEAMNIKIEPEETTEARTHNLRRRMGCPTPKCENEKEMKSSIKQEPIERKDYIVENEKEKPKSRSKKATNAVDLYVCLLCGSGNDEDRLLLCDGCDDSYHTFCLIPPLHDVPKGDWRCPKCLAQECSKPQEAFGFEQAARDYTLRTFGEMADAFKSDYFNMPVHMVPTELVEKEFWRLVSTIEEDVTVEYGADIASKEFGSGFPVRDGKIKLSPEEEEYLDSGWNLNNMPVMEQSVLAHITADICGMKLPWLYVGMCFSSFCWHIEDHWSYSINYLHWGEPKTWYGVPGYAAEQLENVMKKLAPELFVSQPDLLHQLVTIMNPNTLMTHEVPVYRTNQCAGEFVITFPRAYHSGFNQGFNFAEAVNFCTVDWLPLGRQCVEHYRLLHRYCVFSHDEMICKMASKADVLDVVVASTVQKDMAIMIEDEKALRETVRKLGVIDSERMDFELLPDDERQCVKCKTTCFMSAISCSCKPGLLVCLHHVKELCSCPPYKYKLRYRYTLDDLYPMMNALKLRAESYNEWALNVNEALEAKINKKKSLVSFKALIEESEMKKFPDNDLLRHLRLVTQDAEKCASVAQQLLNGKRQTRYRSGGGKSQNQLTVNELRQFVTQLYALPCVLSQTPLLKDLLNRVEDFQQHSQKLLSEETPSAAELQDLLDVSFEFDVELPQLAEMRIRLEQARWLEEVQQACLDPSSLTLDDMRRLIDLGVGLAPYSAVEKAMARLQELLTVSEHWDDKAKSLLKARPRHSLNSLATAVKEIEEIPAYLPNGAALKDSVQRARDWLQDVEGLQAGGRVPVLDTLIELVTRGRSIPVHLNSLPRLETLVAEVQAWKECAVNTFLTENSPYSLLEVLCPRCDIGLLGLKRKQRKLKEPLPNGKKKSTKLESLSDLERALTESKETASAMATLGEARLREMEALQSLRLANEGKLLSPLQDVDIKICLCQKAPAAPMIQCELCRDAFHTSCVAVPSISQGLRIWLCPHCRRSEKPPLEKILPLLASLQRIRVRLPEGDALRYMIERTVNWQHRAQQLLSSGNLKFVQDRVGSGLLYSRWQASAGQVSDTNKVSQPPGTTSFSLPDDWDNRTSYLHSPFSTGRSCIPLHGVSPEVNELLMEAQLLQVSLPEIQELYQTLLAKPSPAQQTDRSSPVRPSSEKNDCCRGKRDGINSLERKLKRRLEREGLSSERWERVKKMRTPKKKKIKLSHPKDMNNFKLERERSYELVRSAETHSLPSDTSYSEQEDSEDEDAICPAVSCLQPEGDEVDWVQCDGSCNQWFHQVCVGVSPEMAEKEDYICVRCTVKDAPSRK
#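 KDM5BΔAP (200 nM final) in 50 mM HEPES pH 7.5, 0.01% Tween-20 was preincubated 10 min at RT with compound over a concentration range. Substrate mix (H3K4me3 12.5 µM, α-KG 25 µM, Fe²⁺, ascorbate, NAD⁺, FDH) was added, and NADH fluorescence change over 30 min gave dose-response curves.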
# Numbers without * were called inactive; i = inactive. Potency is read from the fitted curve at half-maximal effect.
SMILES,KDM5B inh
CN(C)Cc1ccc(-c2cc3c(ccn3C)c(C(=O)NCc3cccnc3)n2)cc1,i
Cc1cc2cc(-c3c(C)noc3C)nc(NC3CCN(C)CC3)c2o1,i
O=C(NCc1ccc2c(c1)OCO2)c1cnc2c(c1)N([S+](=O)([O-])c1cccnc1)CCC2,i
Cc1ccccc1C(=O)N[C@@H]1CN(S(C)(=O)=O)C[C@H]1CN(C)C,i
O=C(CCNc1c(-c2cccc(F)c2)nc2cnccn12)NCc1ccccc1,25µM*
CN(Cc1ccc(-c2ccccc2)cc1)C(=O)c1ccccc1,i
Fc1cc(Nc2cnc3ccc(-c4ccccc4)nn23)cc(N2CCOCC2)c1,i
Cc1cc(C)cc(NC(=S)NNC(=O)C(c2ccccc2)c2ccccc2)c1,i
COCc1nc2nccc(-c3ccc4c(c3)OCCCO4)n2n1,18µM*
O=C(NC1CCNCC1)c1cc(C2CC2)nc2c1c(C1CCCN1)nn2-c1ccccc1 (stereo not given),i
Cc1cc(N2CCN(Cc3ccc(F)c(F)c3)C(CCO)C2)nc(N)n1 (stereo not given),i
CCC(O)C(=O)N1CCC(c2[nH]ncc2-c2cccc(OC)c2)CC1 (stereo not given),i
Cc1cc(Cl)ccc1-c1ccccc1C=O,i
COc1cccc(-c2nc(CS(=O)(=O)CC(=O)Nc3ccc(F)cc3C)c(C)o2)c1,i
CCOC(=O)C[C@@H]1C[C@@H](C(C)C)[C@H](CNS(=O)(=O)c2ccc(NC(C)=O)cc2)C=C1C,i
COc1ccc(-c2nc(C)nc3c2CCC3)c2ccc(C)nc12,28µM*
O=C(CCc1c[nH]c2ccccc12)Nc1ccc(Cl)c(Cl)c1,i
COc1ccc(CN2CCN(C(=O)Nc3cccc(Cl)c3)CC2)c(OC)c1OC,i
Cc1nc(CNC(=O)c2cn[nH]c2-c2ccccc2)cc(=O)[nH]1,i
O=C(NC1CCN(c2nc3ncccc3o2)CC1)C1CCCC1,35µM*
O=C(Oc1cccc2ccccc12)c1ccc(-c2ccccc2)cc1,i
COc1cccc(-c2cc3c(=O)n(CCNC(=O)c4cc(F)ccc4F)ccn3n2)c1,i
Cc1cc2cc(-c3c(C)noc3C)nc(NCC3CC3)c2o1,i
O=S1(=O)CC=C(CBr)C1,i
COc1ccc(CN2CCOc3nc(-c4ccc(F)cc4F)ncc3C2=O)cc1,i
SMILES,KDM5B inh
COc1nccnc1NC1CCN(C(=O)c2cccc(C)c2)CC1,32µM*
O=C(c1ccc(Cl)s1)N1CCCC2(C1)Nc1cccnc1NC2=NC1CCCC1 (stereo not given),28µM*
CCCCc1ccc(Nc2nnc(SCc3nnc(C)o3)s2)cc1,i
O=C(NCCCn1ccnc1)C1CC(c2ccccc2Cl)=NO1 (stereo not given),i
O=C(NCc1ccc(-c2csnn2)cc1)C1CC1,i
O=C(Nc1ccc(O)c(-c2nc3ccccc3o2)c1)c1ccc(F)cc1,i
CNC(=O)c1cccc(-c2cnc(Nc3cccnc3OC)c3c2CCO3)c1,35µM*
O=C(NCc1ccccc1)c1cc(-c2cccnc2)nc2ccccc12,i
CN(Cc1ccccc1Cl)S(=O)(=O)c1cccc2nsnc12,i
O=C(NC1CC1)c1ccc(CC2CCN(C(=O)c3ccc4ccccc4n3)CC2)cc1,i
O=C(c1cccc2[nH]ccc12)N1CCC2(CC1)CN(c1ncccn1)CC2CO (stereo not given),32µM*
CC(C)(C)C(NC(=O)c1ccccc1)c1ccccc1 (stereo not given),i
COc1cccc(-c2cc3c(=O)n(CCNC(=O)Cc4cccc(F)c4)ccn3n2)c1,i
CNC(=O)c1ccc(NS(=O)(=O)c2ccc(C(C)(C)C)cc2)cc1,i
CCc1noc(-c2ccn3c(CNC(=O)c4cc(F)ccc4F)nnc3c2)n1,i
Cn1nccc1-c1cc2c(ccn2C)c(C(=O)NCc2cccnc2)n1,i
CN(C)c1ncc2c(n1)C(C)(C(=O)NCC1CC1)CCC2 (stereo not given),32µM*
FC(F)Oc1ccc(NC(=S)NCCc2ccccc2)cc1,i
COc1ccccc1N1CCN(C(CNC(=O)C(=O)NCc2ccc(F)cc2)c2cccnc2)CC1 (stereo not given),i
COC(=O)N1CCn2c(nn(-c3ccc([N+](=O)[O-])cc3)c2=O)C1,i
CCOc1ccc([C@H]2C3=C(C[C@H](c4ccc(OC)c(OC)c4)CC3=O)Nc3[nH][nH]c(=O)c32)cc1,i
O=C(O)C(c1c[nH]c2cc(Cl)ccc12)N1CCN(CCNc2cc(=O)oc3ccccc23)CC1 (stereo not given),i
CCc1noc(-c2cccn3c(CNC(=O)c4cccc(N(C)C)c4)nnc23)n1,i
O=C(Nc1ccc(Cl)cc1Cl)c1ccc2ccccc2n1,i
CCCCCNc1nc2c(c(=O)n(Cc3ccccc3Cl)c(=O)n2C)n1C,i
SMILES,KDM5B inh
COc1ccc(CCNC(=O)c2ccc(Cn3ccn4nc5c(c4c3=O)CCCC5)cc2)cc1OC,28µM*
N#C/C(=C\c1cccc(OC(=O)c2ccc(Cl)cc2Cl)c1)C(=O)Nc1cccc(C(F)(F)F)c1,i
O=C(CSc1ncnc2ccccc12)NCc1ccccc1,i
C=C(C)Cn1c(NCCCOCC)nc2c1c(=O)n(C)c(=O)n2C,i
CC(=O)Nc1ccc(NC(=O)C(=O)c2c[nH]c3ccccc23)cc1,i
CCOc1ccc(NC(=O)c2nn(Cc3ccccc3)c(=O)c3ccccc23)cc1OCC,i
CC(=O)Nc1ccc(/C(C)=N\OCC(=O)NC(C)c2ccccc2)cc1 (stereo not given),i
CC(=O)Nc1ccc(CC(=O)N2CCc3c(nc4cc(-c5ccccc5)[nH]n4c3=O)C2)cc1,22µM*
CC(=O)c1cccc(NC(=O)CSc2nnc3ccc(-c4ccc(C)cc4)nn23)c1,i
O=C(Cc1c(F)cccc1Cl)N1C[C@@H](CO)[C@H](c2ccccn2)C1,i
COc1ccc(S(=O)(=O)NCC2CCCN(C(=O)c3cccnc3C)C2)cc1 (stereo not given),i
COCCn1c(SCc2ccc(Br)cc2)nnc1-c1cccc(C)c1,i
COc1ccc(C(=O)N2CCN3C(=O)N(C4CCOCC4)C[C@H]3C2)cc1,i
Cc1ccc(C)c(-c2ccc(C(=O)NCCCn3ccnc3C(C)C)cn2)c1,i
Cc1cc(C)n2nc(C(=O)OCc3cc(=O)oc4cc(C)c(C(C)C)cc34)nc2n1,i
CSc1ncccc1C(=O)N(Cc1nnc(-c2ccccc2Cl)o1)C(C)C,i
Cc1cc(C)c(S(=O)(=O)N2CCN(C)CC2)cc1Br,i
COC(=O)C1C(=O)CC(C)(O)C(C(=O)OC)C1c1ccc(OC)cc1 (stereo not given),i
COc1ncccc1-c1cc2c(ccn2Cc2ccncc2)c(N2CCOCC2)n1,7.9µM*
O=C(O)Cn1ccc2cc(OCCc3cccc(-c4ccc(F)cc4)c3)cnc21,40µM*
Oc1cccc(-c2cnc3n[nH]c(-c4ccccc4)c3n2)c1,i
Cc1ccc(N2C(=O)c3cccnc3C2Nc2ccc(F)cc2C)cc1 (stereo not given),i
CS(=O)(=O)N1CCc2ccc(C(=O)Nc3ccc(F)cc3)cc21,i
COc1ccc(-c2noc([C@@H]3CCCN3C(=O)c3ccncc3)n2)cc1OC,i
O=C(COc1ccccc1-c1noc(COc2ccccc2)n1)N1CCCCCC1,i
C[S+](=O)([O-])CCn1ncc2cc(OCC3CCN(C(=O)OC4CCCC4)CC3)ccc21,i
COC(=O)CNC(=O)c1cc(-c2ccc(Cl)cc2Cl)nc2c1cnn2C,79µM*
